In the library only some 1.7% were active in any assay of this set; here they are far more common.
PfHsp40 yeast – rescue of PfHsp40-mediated yeast toxicity; S. cerevisiae expressing PfHsp40, growth rescue, ATP luminescence; growth rescue, % at 12.5 µM; actives 0.68% (n = 340,000); AID 504582; in the data active means growth rescue above about 28%, passing the limit was not always enough;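 further: yeast W303a lacking pdr1 and pdr3 grown in galactose medium; growth measured after three days at 30 °C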
SARS 3CLpro inh – SARS-CoV 3CLpro protease inhibition; P0C6X7; recombinant SARS-CoV 3CLpro, quenched FRET peptide cleavage; inhibition, % at 6 µM; actives 0.14% (n = 290,000); in the data active means inhibition above about 12%
MazF activator – MazEF (E. coli) toxin RNase activation | activation, % at 20 µM | AID 504720 | actives 0.32% (n = 350,000) | P0AE70 | FAM/BHQ RNA-DNA oligo cleavage fluorescence, 5 h; in the data active means activation above about 50%
Target sequence (P0AE70 whole entry, looked up): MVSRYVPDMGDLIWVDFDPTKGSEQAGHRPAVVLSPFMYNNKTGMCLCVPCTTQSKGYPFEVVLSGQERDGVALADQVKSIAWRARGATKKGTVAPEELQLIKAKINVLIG
BJeLR viability – kills HRASV12-expressing BJeLR cells; BJeLR (HRASV12) viability, CellTiter-Glo ATP luminescence, 48 h; inhibition, % (test concentration not listed); actives 0.17% (n = 300,000); in the data active means inhibition above about 50%
Vc quorum ag-1 – inducers of Vibrio cholerae quorum light production without autoinducers; actives 0.16% (n = 350,000); activation, % at 18.7 µM; V. cholerae BH1578 lux reporter, luminescence, 6 h; in the data active means activation mostly above about 9.7%, no sharp cut-off
VHR inh abs – DUSP3 (human) phosphatase inhibition | P51452 | actives 0.52% (n = 290,000) | recombinant VHR phosphatase, pNPP absorbance | inhibition, % at 13.3 µM | AID 1654; in the data active means inhibition above about 50%
Target sequence (P51452 whole entry, looked up): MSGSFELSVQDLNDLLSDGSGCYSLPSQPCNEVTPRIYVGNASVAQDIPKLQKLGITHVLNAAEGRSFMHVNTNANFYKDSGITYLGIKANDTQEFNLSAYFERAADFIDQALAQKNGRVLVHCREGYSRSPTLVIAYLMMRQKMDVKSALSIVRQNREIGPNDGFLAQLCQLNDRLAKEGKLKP
Vc quorum ag-2 – induces V. cholerae light production without autoinducers | shares compounds with Vc quorum ag-1 | V. cholerae BH1578 lux reporter, luminescence, 6 h | activation, % at 50 µM | 620 tested, under 10 active | AID 602243; call rule not given here
* marks the source's active call; other numbers are inactive results.

What do the screens show for `CN1CC(=O)N(CC(=O)Nc2ccc3c(c2)CCC3)C1=O`?
PfHsp40 yeast: -2; SARS 3CLpro inh: 4; MazF activator: -13; BJeLR viability: 6; Vc quorum ag-1: 36*; VHR inh abs: 18; Vc quorum ag-2: 0

How did COc1cc(SC)ccc1C(=O)OCC(=O)NCC(C)C do in these assays?
PfHsp40 yeast: 0; SARS 3CLpro inh: 7; MazF activator: 0; BJeLR viability: 1; Vc quorum ag-1: 67*; VHR inh abs: 18; Vc quorum ag-2: 430

Results for Cn1cc(/C=C2/SC(=O)N(c3ccccc3)C2=O)c2ccccc21 ?
PfHsp40 yeast: -1; SARS 3CLpro inh: 4; MazF activator: 10; BJeLR viability: 15; Vc quorum ag-1: 0; VHR inh abs: -4

What do the screens show for `Cc1ccccc1OCCOCCN1CCCCCC1`?
PfHsp40 yeast: 1; SARS 3CLpro inh: 8; MazF activator: -1; BJeLR viability: -1; Vc quorum ag-1: 0; VHR inh abs: 16

Results for COC(=O)c1cc(S(=O)(=O)N2CCOCC2)c(Cl)cc1N1CCOCC1 ?
PfHsp40 yeast: -1; SARS 3CLpro inh: -2; MazF activator: -9; BJeLR viability: -4; VHR inh abs: 6

Results for Cc1nn(CC(O)CN2c3ccccc3Sc3ccccc32)c(C)c1Br (configuration not stated) ?
PfHsp40 yeast: 1; SARS 3CLpro inh: 2; MazF activator: -6; BJeLR viability: -4; Vc quorum ag-1: 25*; VHR inh abs: -11; Vc quorum ag-2: 0

What do the screens show for `COc1ccc(CC(N)c2csc(Nc3ccc(S(C)(=O)=O)cc3)n2)cc1` (configuration not stated)?
Vc quorum ag-1: inactive

How did CCCCNC(=O)COC(=O)c1ccc(N(C)C)cc1 do in these assays?
PfHsp40 yeast: -1; SARS 3CLpro inh: 2; MazF activator: 1; BJeLR viability: 9; Vc quorum ag-1: 170*; VHR inh abs: 13; Vc quorum ag-2: 359

How did CCCCNC(=O)Nc1cc(C)on1 do in these assays?
PfHsp40 yeast: 0; SARS 3CLpro inh: -4; MazF activator: -4; BJeLR viability: -15; Vc quorum ag-1: 14; VHR inh abs: -4; Vc quorum ag-2: 0

Results for CCC1Nc2ncnc(N3CCc4ccccc4C3)c2N(Cc2ccc(Cl)cc2)C1=O (configuration not stated) ?
PfHsp40 yeast: 1; MazF activator: -8; Vc quorum ag-1: -1

How did Cc1cc(C(=O)OCC(=O)Nc2cc(Cl)ccc2C)c(C)o1 do in these assays?
PfHsp40 yeast: -1; MazF activator: 2; Vc quorum ag-1: 12

Results for Cc1cc2c(=O)n(C)c(SCC(=O)Nc3ccc(F)cc3)nc2s1 ?
PfHsp40 yeast: 0; MazF activator: 3; Vc quorum ag-1: -2

Results for CCOCCCNC(=O)C(NC(=O)c1cnccn1)c1ccc(C)cc1 (configuration not stated) ?
PfHsp40 yeast: -1; SARS 3CLpro inh: 0; MazF activator: 3; BJeLR viability: 0; Vc quorum ag-1: 28*; VHR inh abs: 15; Vc quorum ag-2: 2

How did CCN(CC)S(=O)(=O)c1cccc(NC(=O)c2ccc(C#N)cc2)c1 do in these assays?
PfHsp40 yeast: -2; SARS 3CLpro inh: -4; MazF activator: 7; BJeLR viability: 22; Vc quorum ag-1: inactive; VHR inh abs: 15

Results for CCOc1ccc(Nc2nc3c(c(=O)[nH]2)CCCC3)cc1 ?
PfHsp40 yeast: 0; SARS 3CLpro inh: 6; MazF activator: 9; BJeLR viability: -7; Vc quorum ag-1: 145*; VHR inh abs: -1; Vc quorum ag-2: 885

How did CCN(C[C@H]1N[C@@](CC)(C(=O)OC)[C@H]2C(=O)N(C)C(=O)[C@@H]12)S(=O)(=O)c1ccc(OC(F)(F)F)cc1 do in these assays?
PfHsp40 yeast: 1; MazF activator: 4; Vc quorum ag-1: inactive

What do the screens show for `Cc1ccc(NC(=S)NCCc2c[nH]c3ccccc23)cc1`?
PfHsp40 yeast: -1; SARS 3CLpro inh: 6; MazF activator: -2; BJeLR viability: -5; Vc quorum ag-1: 17*; VHR inh abs: 5; Vc quorum ag-2: 0

What do the screens show for `CCCCN1C(=O)C(CC(=O)NCc2cccs2)CC(C(=O)N(CC)CC)=C1C` (configuration not stated)?
MazF activator: 1; Vc quorum ag-1: 0

How did CCCNC(=O)COC(=O)/C=C/c1ccc(C)o1 do in these assays?
PfHsp40 yeast: -1; SARS 3CLpro inh: 2; MazF activator: 3; BJeLR viability: -23; Vc quorum ag-1: active; VHR inh abs: 14; Vc quorum ag-2: inactive

Results for CC1CCCCC1NC(=O)COC(=O)c1ccccc1NC(=O)c1ccco1 (configuration not stated) ?
PfHsp40 yeast: 6; SARS 3CLpro inh: 5; MazF activator: 3; BJeLR viability: -15; Vc quorum ag-1: 21*; VHR inh abs: -5; Vc quorum ag-2: 0

What do the screens show for `NC(=O)c1cccc(-c2csc(C(O)c3ccccc3)n2)c1` (configuration not stated)?
Vc quorum ag-1: 0

How did COc1cc(C(N)=O)cc(Br)c1OC do in these assays?
PfHsp40 yeast: 0; SARS 3CLpro inh: 5; MazF activator: 1; BJeLR viability: 4; Vc quorum ag-1: 25*; VHR inh abs: 2; Vc quorum ag-2: 0

How did O=C(Nc1cccc(S(=O)(=O)N2CCCC2)c1)[C@@H]1O[C@H](CO)[C@@H](O)[C@H]1O do in these assays?
Vc quorum ag-1: 0

Results for Cc1cc(Oc2ccc([N+](=O)[O-])cc2)nc(N2CCOCC2)n1 ?
PfHsp40 yeast: 0; SARS 3CLpro inh: 6; MazF activator: -3; BJeLR viability: 2; Vc quorum ag-1: 0; VHR inh abs: 3

Results for Cc1cc(C)c2nc(NNC(=O)c3ccc(S(=O)(=O)N4CC(C)CC(C)C4)cc3)sc2c1 (configuration not stated) ?
PfHsp40 yeast: inconclusive; SARS 3CLpro inh: -2; MazF activator: 9; BJeLR viability: 12; Vc quorum ag-1: 0; VHR inh abs: -4

How did CC(=NNC(=O)CSCC(=O)NN=C(C)c1ccccc1)c1ccccc1 do in these assays?
PfHsp40 yeast: -1; MazF activator: 0; Vc quorum ag-1: inactive

How did O=C(CN1CCOCC1)c1ccc(Br)cc1 do in these assays?
SARS 3CLpro inh: 2; MazF activator: 6; BJeLR viability: -8; Vc quorum ag-1: 0; VHR inh abs: 28

High-throughput results: PubChem BioAssay, several laboratories
